Values without a mark were called inactive. Records with an inconclusive call do not appear. Activity calls are given as the source filed them. Unless noted, calls come from the whole dose curve; as a rule, active = well fitted curve in the direction sought with a large enough effect; inconclusive = small, poorly fitted or top-dose-only effect, or another doubt; inactive = no such curve, though single readings can be large; an effect the other way counts as inactive or inconclusive.

Assay [1] concerns the target Lysosomal acid glucosylceramidase (Homo sapiens) (UniProt P04062). The assay is described as follows: Glucocerebrosidase-p2 (AID 348; in the data active = potency below about 10 µM; note: potency is the fitted concentration of half-maximal effect). Particulars: purified GBA, blue fluorogenic substrate, 40 min. In outline: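 Compounds titrated from 0.6 nM upwards against 0.2 nM enzyme in pH 5.9 citric acid/KH2PO4, taurocholate, tween-20; blue fluorogenic substrate 80 uM, 40 min room temperature, stopped and read Ex 365/Em 440 for AC50.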

Assay [2] in a line: AP1 Signaling Pathway (AID 357; active = well fitted curve in either direction with a large enough effect, not every such curve was filed as active;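 note: ME-180 reporter cells stimulated with EGF at its EC50 level; % is set by controls: 0 for no effect and ±100 for the full control effect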). To be noted: ME-180 AP-1-bla reporter, EGF-induced, beta-lactamase ratio, 5 h; at 7.69 µM (top of the series) unless noted. In outline: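 In this screen, ME-180 cells in Opti-MEM with 0.5% dialyzed FBS received EC50 EGF and compound titrations for 5 h. AP-1 reporter beta-lactamase was detected via CCF4 ratio, giving AC50 for positive and negative modulators.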

Assay [3] can be described thus: NFAT Signaling Pathway (AID 444; active = well fitted curve in either direction with a large enough effect, not every such curve was filed as active;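 note: carbachol stimulus at about its EC50 of 1 µM final; % is set by controls: 0 for no effect and ±100 for the full control effect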). To be noted: Jurkat NFAT-bla M1, carbachol, beta-lactamase ratio, 5 h; at 7.69 µM (top of the series) unless noted. In outline:
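Read-out: CCF4 FRET ratio (460 nm/530 nm) after 1 h RT dye loading, used for %activity and AC50 from titration series. Cells: Jurkat NFAT-β-lactamase/M1 line, treated with compound plus 1 uM carbachol for 5 h, 37 °C.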

Assay [4] is described as follows: Stat Signaling Pathway (AID 446; active = well fitted curve in either direction with a large enough effect, not every such curve was filed as active;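 note: ME-180 cervical cancer cells given 40 pM IL-6 alongside compound; SIE-controlled beta-lactamase reporter measured as 460/530 nm FRET emission ratio; % is set by controls: 0 for no effect and ±100 for the full control effect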). Particulars: ME-180 (cervical carcinoma) SIE beta-lactamase reporter, IL-6 stimulated, 5 h; at 7.69 µM (top of the series) unless noted. An outline of the steps:
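ME-180 cells carrying a SIE-driven beta-lactamase reporter are stimulated with 40 pM IL-6 for 5 h at 37C in the presence of compound. The 460/530 nm FRET substrate ratio is read after 2.5 h at RT. Data are normalised to 300 pM IL-6 and to 125 nM JAK inhibitor controls.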

For assay [5], the target named is Glucocorticoid receptor (Homo sapiens) (UniProt P04150). The assay is described as follows: GR-GFP Redistribution (AID 450;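 active = compounds whose dose series gives a full or clear partial fitted curve of increased nuclear translocation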; note: potency is the fitted concentration of half-maximal effect). To be noted: U2OS GR-GFP nuclear translocation, laser cytometry, 2 h.
The target is the same in assay [6]. The assay is described as follows: GR-EFC Redistribution (AID 451; calls by dose curve; note: potency is the fitted concentration of half-maximal effect). Particulars: CHO-K1 GR-EFC translocation, beta-gal luminescence, 2 h. In outline:
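Translocation of GR-ED fusion to nuclear EA restores b-gal, read by luminescence after 1 h room-temperature detection. Engineered CHO-K1 biosensor cells, 1,000/well, exposed 2 h at 37 C to titrations up to 46 uM final.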

Assay [7] addresses Mitogen-activated protein kinase 10 (Mus musculus) (UniProt Q61831). The assay is described as follows: JNK3 AlphaScreen Assay (AID 530; active = well fitted curve in either direction with a large enough effect, not every such curve was filed as active;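 note: kinase came from lysate of stimulated human HepG2 cells; signal reports phosphorylation of biotinylated GST-cJun 1-79 at Ser73 with 10 µM ATP; % is set by controls: 0 for no effect and ±100 for the full control effect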). To be noted: JNK3 lysate, c-Jun phosphorylation; series mostly up to 57.1 µM. In outline:
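Room-temperature AlphaScreen kinase assay; pre-activated HepG2 lysate as JNK3 source, biotin-GST-cJun(1-79) substrate, 10 uM ATP, compound 15 min preincubation.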

Assay [8] has as its target 3',5'-cyclic-AMP phosphodiesterase 4B (Homo sapiens) (UniProt Q07343). As to the kind of experiment: qHTS Assay for Inhibitors of PDE-IV (AID 607; active = well fitted activation curve with a large enough effect in the main read-out, with a control signal flat, not every such curve was filed as active; note: potency is the fitted concentration of half-maximal effect). Particulars: HEK293 ACTOne CNG channel cells, membrane potential fluorescence; series mostly up to 22.9 µM. An outline of the steps:
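HEK293 ACTOne cells with CNG channel (1000/well), endogenous PDE4; membrane potential dye, compounds up to 22.9 uM final. Fluorescence Ex 535/Em 590; RO 20-1724 (100 uM final) as reference.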

The target in assay [9] is Dual specificity protein kinase CLK4 (Homo sapiens) (UniProt Q9HAZ1). As to the kind of experiment: qHTS Assay for Inhibitors of CDC-like Kinase 4 (ADP-FP Assay) (AID 1795). Note: nearly all actives have a fitted effect of over 60% in size. Note: potency is the fitted concentration of half-maximal effect. To be noted: Transcreener ADP fluorescence polarization; series mostly up to 50 µM. An outline of the steps: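 Inhibition of ADP formation by 6.25 nM Clk4 is measured using 1 uM ATP and 100 uM RS repeat peptide over one hour. Produced ADP displaces a fluorescent tracer from antibody, lowering polarization.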

The target of assay [10] is Ubiquitin carboxyl-terminal hydrolase 1 (Homo sapiens) (UniProt O94782). As to the kind of experiment: Inhibitors of USP1/UAF1: Pilot qHTS (AID 504865). Note: nearly all actives have a fitted effect of over 35% in size. Note: potency is the fitted concentration of half-maximal effect. Particulars: purified USP1/UAF1, Ub-rhodamine cleavage fluorescence; series mostly up to 54.9 µM. In outline:
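Kinetic fluorescence assay: 1nM USP1/UAF1, 15 min compound preincubation, then 150nM Ub-Rho; 480/540 nm.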

Assay [11] in a line: Primary qHTS for small molecule stabilizers of the endoplasmic reticulum resident proteome: Secreted ER Calcium Modulated Protein (SERCaMP) assay (AID 1508630). Note: % is set by controls: 0 for no effect and ±100 for the full control effect. Particulars: SH-SY5Y GLuc-SERCaMP (Gaussia luciferase released on ER calcium loss) secretion, thapsigargin, luminescence; series mostly up to 38.4 µM. In outline: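 GLuc-SERCaMP-expressing SH-SY5Y cells, pretreated 16 h with compound, are challenged with thapsigargin to empty ER calcium stores; after 4 h, coelenterazine is added directly to the medium and luminescence is imaged.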

Assay [12] has as its target Cytochrome P450 1A2 (Homo sapiens) (UniProt P05177). As to the kind of experiment: p450-cyp1a2 (AID 410; calls by dose curve; note: potency is the fitted concentration of half-maximal effect). To be noted: recombinant CYP1A2, luciferin-ME demethylation, luminescence; series mostly up to 57 µM. An outline of the steps: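 Inhibition was calculated relative to 57 uM furafylline (full inhibition). The reaction used human CYP1A2 at 20nM with Luciferin-ME at its Km, 100uM, driven by an NADPH-regenerating system for 60 min at room temperature.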

Assay [13] has as its target Cytochrome P450 3A4 (Homo sapiens) (UniProt P08684). The assay is described as follows: qHTS Assay for Activators of Cytochrome P450 3A4 (AID 885). Note: nearly all actives have a fitted effect of over 65% in size. Particulars: recombinant CYP3A4, Luciferin-PPXE luminescence, 60 min; series mostly up to 57.1 µM. An outline of the steps: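 Human CYP3A4 (20 nM) with Luciferin-PPXE at 25 uM (its KM) in 200 mM KPO4; 10 min compound preincubation, then NADPH regeneration and 60 min reaction at RT. Luciferin read by luminescence; normalized to 57 uM ketoconazole full inhibition.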

For assay [14] the target is unchanged. As to the kind of experiment: qHTS Assay for Inhibitors and Substrates of Cytochrome P450 3A4 (AID 884). Note: potency is the fitted concentration of half-maximal effect; nearly all actives have a fitted effect of over 50% in size. To be noted: recombinant CYP3A4, Luciferin-PPXE luminescence; series mostly up to 57.1 µM. An outline of the steps:
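20 nM human CYP3A4 with 25 uM Luciferin-PPXE (at KM) in 200 mM KPO4, preincubated 10 min with compound; NADPH regeneration started a 60 min RT reaction. Luciferin detected by luminescence, normalized to 57 uM ketoconazole as full inhibition.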

Assay [15] deals with Cytochrome P450 2C19 (Homo sapiens) (UniProt P33261). The assay is described as follows: qHTS Assay for Inhibitors and Substrates of Cytochrome P450 2C19 (AID 899). Note: potency is the fitted concentration of half-maximal effect; nearly all actives have a fitted effect of over 60% in size. To be noted: recombinant CYP2C19, luciferin-H EGE luminescence; series mostly up to 57.1 µM. In outline:
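5nM enzyme + 10uM Luciferin-H EGE (=KM), 50mM KPO4; cpd pin-transferred, 10 min 37C; NADPH regen, 60 min 37C; stopped w/ luciferin detection reagent, 20 min; luminescence. Normalized to 57uM ketoconazole (AC100).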

Assay [16] deals with Cytochrome P450 2D6 (Homo sapiens) (UniProt P10635). The assay is described as follows: qHTS Assay for Inhibitors and Substrates of Cytochrome P450 2D6 (AID 891). Note: potency is the fitted concentration of half-maximal effect; nearly all actives have a fitted effect of over 60% in size. Particulars: recombinant CYP2D6, luciferin-ME EGE luminescence; series mostly up to 57.1 µM. An outline of the steps: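 Human CYP2D6 (5 nM) with 30 uM Luciferin-ME EGE (at Km) in 100 mM KPO4, compound preincubated 10 min, then NADPH regeneration system for 60 min at room temperature. Luciferin read by luminescence; normalized to 1.43 uM quinidine.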

Chain of Cytochrome P450 1A2 (Homo sapiens) (P05177 whole entry, looked up): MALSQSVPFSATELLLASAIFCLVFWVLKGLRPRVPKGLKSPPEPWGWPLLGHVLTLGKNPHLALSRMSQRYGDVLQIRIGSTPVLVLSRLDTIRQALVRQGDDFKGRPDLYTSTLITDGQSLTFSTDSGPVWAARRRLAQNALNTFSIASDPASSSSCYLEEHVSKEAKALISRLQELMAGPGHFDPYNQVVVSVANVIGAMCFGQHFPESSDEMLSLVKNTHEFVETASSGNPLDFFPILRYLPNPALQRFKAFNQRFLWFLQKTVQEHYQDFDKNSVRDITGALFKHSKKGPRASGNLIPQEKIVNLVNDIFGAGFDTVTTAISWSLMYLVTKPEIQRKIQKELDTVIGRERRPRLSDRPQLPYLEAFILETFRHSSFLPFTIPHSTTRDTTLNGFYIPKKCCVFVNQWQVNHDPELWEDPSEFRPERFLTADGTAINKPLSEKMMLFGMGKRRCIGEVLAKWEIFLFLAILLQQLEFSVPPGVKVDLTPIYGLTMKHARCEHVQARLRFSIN
Chain of Glucocorticoid receptor (Homo sapiens) (P04150 whole entry, looked up): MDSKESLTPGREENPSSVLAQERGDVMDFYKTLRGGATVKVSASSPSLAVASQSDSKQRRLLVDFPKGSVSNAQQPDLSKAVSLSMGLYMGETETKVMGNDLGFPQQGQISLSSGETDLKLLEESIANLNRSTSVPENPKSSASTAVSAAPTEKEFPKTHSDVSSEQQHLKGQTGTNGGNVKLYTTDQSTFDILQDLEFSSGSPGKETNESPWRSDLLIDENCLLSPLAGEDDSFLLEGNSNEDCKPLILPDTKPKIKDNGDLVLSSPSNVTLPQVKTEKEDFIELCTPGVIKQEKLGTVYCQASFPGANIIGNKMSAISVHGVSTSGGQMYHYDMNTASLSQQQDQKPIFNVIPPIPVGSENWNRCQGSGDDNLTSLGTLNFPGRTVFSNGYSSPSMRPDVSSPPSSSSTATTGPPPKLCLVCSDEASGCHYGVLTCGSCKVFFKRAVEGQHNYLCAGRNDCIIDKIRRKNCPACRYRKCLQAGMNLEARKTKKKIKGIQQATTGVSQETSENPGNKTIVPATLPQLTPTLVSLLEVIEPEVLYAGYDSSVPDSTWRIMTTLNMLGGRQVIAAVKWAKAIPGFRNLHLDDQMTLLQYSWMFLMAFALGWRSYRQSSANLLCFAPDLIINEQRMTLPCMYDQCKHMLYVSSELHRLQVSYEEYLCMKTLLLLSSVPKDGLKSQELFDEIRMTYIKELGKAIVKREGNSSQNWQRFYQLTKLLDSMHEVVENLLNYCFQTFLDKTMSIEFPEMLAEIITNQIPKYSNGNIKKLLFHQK
Chain of 3',5'-cyclic-AMP phosphodiesterase 4B (Homo sapiens) (Q07343 whole entry, looked up): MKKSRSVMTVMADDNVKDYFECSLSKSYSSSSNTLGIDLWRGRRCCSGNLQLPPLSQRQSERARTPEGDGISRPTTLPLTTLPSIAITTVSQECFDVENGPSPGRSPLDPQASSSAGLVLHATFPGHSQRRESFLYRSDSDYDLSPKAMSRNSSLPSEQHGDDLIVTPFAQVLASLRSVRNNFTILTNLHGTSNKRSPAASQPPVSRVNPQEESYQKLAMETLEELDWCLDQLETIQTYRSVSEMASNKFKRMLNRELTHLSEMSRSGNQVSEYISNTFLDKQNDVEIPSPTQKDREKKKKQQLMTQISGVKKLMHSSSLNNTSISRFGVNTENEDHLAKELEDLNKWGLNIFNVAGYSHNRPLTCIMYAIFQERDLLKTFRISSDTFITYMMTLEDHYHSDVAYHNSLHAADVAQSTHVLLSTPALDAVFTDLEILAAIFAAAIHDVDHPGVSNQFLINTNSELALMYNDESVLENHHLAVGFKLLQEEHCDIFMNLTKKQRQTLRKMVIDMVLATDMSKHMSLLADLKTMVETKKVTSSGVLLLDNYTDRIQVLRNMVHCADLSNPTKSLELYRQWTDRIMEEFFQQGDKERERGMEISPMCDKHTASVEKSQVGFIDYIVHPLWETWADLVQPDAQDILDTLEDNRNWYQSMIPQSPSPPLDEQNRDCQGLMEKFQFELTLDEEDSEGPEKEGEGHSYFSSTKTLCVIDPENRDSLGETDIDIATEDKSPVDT
Chain of Ubiquitin carboxyl-terminal hydrolase 1 (Homo sapiens) (O94782 whole entry, looked up): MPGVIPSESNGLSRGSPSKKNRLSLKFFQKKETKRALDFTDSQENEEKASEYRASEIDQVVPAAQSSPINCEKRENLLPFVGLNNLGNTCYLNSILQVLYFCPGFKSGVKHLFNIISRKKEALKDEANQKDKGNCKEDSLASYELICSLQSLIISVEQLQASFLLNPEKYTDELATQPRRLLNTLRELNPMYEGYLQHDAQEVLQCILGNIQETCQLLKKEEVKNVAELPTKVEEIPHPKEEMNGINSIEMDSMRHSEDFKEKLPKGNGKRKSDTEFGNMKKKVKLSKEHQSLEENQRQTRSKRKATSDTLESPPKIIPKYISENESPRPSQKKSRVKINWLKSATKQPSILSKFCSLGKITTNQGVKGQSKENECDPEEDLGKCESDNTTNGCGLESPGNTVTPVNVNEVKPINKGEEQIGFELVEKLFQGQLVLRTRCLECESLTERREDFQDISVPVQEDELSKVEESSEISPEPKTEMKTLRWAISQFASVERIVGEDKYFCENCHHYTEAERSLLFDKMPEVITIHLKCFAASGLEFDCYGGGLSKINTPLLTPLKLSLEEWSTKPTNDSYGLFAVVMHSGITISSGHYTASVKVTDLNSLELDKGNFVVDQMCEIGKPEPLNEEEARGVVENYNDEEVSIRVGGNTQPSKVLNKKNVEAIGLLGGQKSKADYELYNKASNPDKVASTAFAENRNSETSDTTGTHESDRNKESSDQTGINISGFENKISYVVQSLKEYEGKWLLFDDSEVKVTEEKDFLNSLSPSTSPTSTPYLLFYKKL
Chain of Cytochrome P450 3A4 (Homo sapiens) (P08684 whole entry, looked up): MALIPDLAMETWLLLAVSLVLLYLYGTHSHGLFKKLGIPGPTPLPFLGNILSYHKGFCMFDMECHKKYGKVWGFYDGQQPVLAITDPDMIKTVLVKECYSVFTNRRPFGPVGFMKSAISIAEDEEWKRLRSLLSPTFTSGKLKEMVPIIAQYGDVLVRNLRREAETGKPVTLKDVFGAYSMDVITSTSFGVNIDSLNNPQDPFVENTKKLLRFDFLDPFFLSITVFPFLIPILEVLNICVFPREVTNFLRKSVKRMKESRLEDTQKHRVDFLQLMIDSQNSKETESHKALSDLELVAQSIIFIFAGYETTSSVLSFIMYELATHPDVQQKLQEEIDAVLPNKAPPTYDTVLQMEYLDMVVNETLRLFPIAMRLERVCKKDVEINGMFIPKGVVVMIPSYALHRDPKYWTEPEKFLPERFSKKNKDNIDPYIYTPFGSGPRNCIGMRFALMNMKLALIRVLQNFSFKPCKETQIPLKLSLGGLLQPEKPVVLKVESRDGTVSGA
Chain of Dual specificity protein kinase CLK4 (Homo sapiens) (Q9HAZ1 whole entry, looked up): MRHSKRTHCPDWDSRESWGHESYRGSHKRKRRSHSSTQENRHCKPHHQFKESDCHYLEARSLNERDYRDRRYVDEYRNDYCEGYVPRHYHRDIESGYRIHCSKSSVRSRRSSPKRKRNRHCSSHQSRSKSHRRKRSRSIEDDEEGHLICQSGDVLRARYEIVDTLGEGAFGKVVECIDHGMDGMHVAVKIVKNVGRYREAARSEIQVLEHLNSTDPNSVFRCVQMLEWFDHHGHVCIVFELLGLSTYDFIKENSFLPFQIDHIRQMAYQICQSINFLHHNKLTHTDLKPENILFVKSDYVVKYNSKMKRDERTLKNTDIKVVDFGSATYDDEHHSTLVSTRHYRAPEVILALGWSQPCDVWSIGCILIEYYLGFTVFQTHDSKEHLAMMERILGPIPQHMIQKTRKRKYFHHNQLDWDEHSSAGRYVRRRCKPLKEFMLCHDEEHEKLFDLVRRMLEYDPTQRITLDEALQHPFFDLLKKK
Chain of Lysosomal acid glucosylceramidase (Homo sapiens) (P04062 whole entry, looked up): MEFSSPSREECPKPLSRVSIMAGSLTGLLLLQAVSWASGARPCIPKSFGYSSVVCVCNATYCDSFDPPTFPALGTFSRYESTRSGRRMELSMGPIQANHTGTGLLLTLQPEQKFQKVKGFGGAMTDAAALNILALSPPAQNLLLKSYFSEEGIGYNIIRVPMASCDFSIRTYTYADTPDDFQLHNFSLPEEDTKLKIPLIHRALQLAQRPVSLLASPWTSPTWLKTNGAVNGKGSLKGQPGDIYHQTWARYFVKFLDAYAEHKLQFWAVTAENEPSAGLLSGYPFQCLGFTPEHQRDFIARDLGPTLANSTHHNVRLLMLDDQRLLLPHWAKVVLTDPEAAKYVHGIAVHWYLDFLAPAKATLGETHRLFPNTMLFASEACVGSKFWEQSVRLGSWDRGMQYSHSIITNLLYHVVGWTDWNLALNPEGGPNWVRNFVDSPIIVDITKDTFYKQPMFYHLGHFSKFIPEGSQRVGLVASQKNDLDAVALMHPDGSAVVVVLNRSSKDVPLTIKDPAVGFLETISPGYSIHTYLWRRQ
Chain of Cytochrome P450 2C19 (Homo sapiens) (P33261 whole entry, looked up): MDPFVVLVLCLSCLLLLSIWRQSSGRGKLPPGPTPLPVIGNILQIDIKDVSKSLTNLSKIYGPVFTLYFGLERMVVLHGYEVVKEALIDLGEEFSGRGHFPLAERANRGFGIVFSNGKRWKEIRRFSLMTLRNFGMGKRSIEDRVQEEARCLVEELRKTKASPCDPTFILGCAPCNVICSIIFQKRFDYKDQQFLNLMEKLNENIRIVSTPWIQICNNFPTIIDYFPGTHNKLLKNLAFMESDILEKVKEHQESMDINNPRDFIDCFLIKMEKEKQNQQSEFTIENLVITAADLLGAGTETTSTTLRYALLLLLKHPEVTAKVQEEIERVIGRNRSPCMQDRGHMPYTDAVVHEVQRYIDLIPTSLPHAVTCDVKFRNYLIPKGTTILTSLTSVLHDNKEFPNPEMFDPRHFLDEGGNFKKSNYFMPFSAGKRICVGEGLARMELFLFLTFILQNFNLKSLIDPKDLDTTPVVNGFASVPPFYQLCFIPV

As for `N#Cc1cccc(-c2cncnc2NCCc2cnc[nH]2)c1`, the Potency in assay [1] was more than 11.4 µM; in assay [5], more than 46 µM; in assay [6], more than 46 µM. For the same compound, the activity change, negative = inhibition in assay [2] was -12%; in assay [3], 4.36%. The activity, negative = inhibition in assay [4] was -1.18%. In addition, the Potency result in assay [7], in assay [8], in assay [9] and in assay [10] was “inactive” in each case. Further, the result in assay [11] was inactive.
On to `COc1ccccc1-c1nc(NCc2cccs2)c2ccccc2n1`, for which the Potency was more than 11.4 µM in [1]; 0.631 µM (active) in assay [12]; more than 46 µM in assay [5]; more than 46 µM in [6]; 15.8 µM (active) in assay [10]. Also, the activity change, negative = inhibition in assay [3] is -14.6%. In [4], the activity, negative = inhibition is 21.2%. Further, the Potency entry in [7], in assay [13] and in assay [9] was “inactive” throughout. For the same compound, the outcome in [11] was inactive.
In the case of `CN(Cc1ccco1)c1nc(-c2ccc3c(c2)OCO3)nc2ccccc12`, the Potency is more than 11.4 µM in assay [1]; 0.501 µM (active) in assay [12]; more than 46 µM in assay [5]; 1.58 µM (active) in [14]; 7.94 µM (active) in [15]. The activity change, negative = inhibition in [2] is 17%. In addition, the activity, negative = inhibition in assay [4] was 1.32%. Moreover, the Potency entry in assay [7], in assay [13], in [9] and in [10] was “inactive” throughout. In addition, the outcome in assay [11] was inactive.
Take `COc1ccc(-c2nc3cnc(N4CCOCC4)nc3n(Cc3cccs3)c2=O)cc1`: the Potency in assay [1] was more than 11.4 µM; in [12], 2.51 µM (active); in [5], more than 9.22 µM; in assay [6], more than 46 µM; in [8], 1.58 µM (active). Also, the activity change, negative = inhibition in assay [2] is 12.3%; in assay [3] it was -2.31%. Further, the Potency entry in assay [7], in assay [9] and in assay [10] was “inactive” in each case. Further, in assay [11], the outcome was inactive.
As to `CN(C)C(=O)c1ccc(-c2ccc3ncnc(Nc4ccccc4)c3c2)cc1`, the Potency in [1] is more than 11.4 µM; in assay [12], 15.8 µM (active); in assay [5] it was more than 46 µM; in assay [6], more than 46 µM. Besides, in [4], the activity, negative = inhibition was 0.91%. The Potency result in assay [7], in [8], in [13], in assay [9] and in [10] was “inactive” throughout. Moreover, the outcome in assay [11] was inactive.
Take `c1ccc(CNc2ccnc(-c3cccnc3)n2)cc1`: the Potency in assay [1] was more than 11.4 µM; in assay [12] it was 0.251 µM (active); in [5] it was more than 46 µM; in [6], more than 46 µM; in assay [14], 0.631 µM (active); in assay [16], 1.26 µM (active). Further, the Potency in [15] is 2.51 µM (active). For the same compound, the activity change, negative = inhibition in assay [2] was -10.3%; in [3] it was 7.79%. Besides, the Potency result in assay [7], in assay [13], in assay [9] and in assay [10] was “inactive” in each case. Also, the result in assay [11] was inactive.
With `c1ccc(Nc2ncncc2-c2ccoc2)cc1`, the Potency in [1] was more than 11.4 µM; in assay [12], 1 µM (active); in assay [6], more than 46 µM; in assay [14], 2 µM (active); in assay [9] it was 5.62 µM (active). Moreover, the activity change, negative = inhibition in [2] was -25%; in assay [3], 0.789%. Moreover, the activity, negative = inhibition in assay [4] was 5.02%. Besides, the Potency entry in assay [7] and in [13] was “inactive” throughout. Also, the result in [11] was inactive.

The values are drawn from PubChem BioAssay (NCATS).
